# An excerpt weighted towards active compounds, which were near 11% of everything screened.
# IMPase cell inh – membrane-permeable compound that blocks inositol monophosphatase; P97697; CHO-M1 cells, IP1 accumulation, HTRF TR-FRET ratio; inhibition (IP1 accumulation), % at 46.1 µM; 120,000 tested, under 10 active; active = well fitted curve in the direction sought with a large enough effect in the signal ratio, not every such curve was filed as active; inconclusive = small, poorly fitted or top-dose-only effect, or a change in a side signal; inactive = no such curve, though single readings can be large or run the other way; the % refers to the signal ratio;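 also: cells stimulated with carbachol in lithium chloride buffer; plate controls were DMSO basal wells for no effect and reference inhibitor wells for full effect; higher means more IMPase inhibition seen as more IP1 and lower FRET ratio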
# Target sequence (P97697 whole entry, looked up): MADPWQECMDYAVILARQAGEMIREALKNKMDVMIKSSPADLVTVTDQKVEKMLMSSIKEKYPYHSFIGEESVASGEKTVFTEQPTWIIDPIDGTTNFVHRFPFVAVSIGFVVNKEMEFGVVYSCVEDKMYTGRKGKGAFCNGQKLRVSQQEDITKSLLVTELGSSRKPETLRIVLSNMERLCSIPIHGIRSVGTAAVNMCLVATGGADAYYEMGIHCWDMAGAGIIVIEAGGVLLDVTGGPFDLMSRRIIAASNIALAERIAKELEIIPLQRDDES
#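 Elevated IP1 in lysates lowers TR-FRET signal (665/620 ratio and 620 channel reported). Cells were CHO-M1, given carbachol (50 uM as added) plus 50mM LiCl, pH 7.4, 30 min, 37C; compounds titrated up to 46 uM; AC50 by Hill equation.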
# ALDH1A1 inh – blocks purified human ALDH1A1 activity; P00352; Purified ALDH1A1, NADH fluorescence, propionaldehyde substrate; Potency, µM (highest dose often 75.3 µM), for inactives: top-dose activity, negative = inhibition, hits mostly inhibitors; 220,000 tested, 7.3% active; active = well fitted inhibition curve with a large enough effect, not every such curve was filed as active; inconclusive = small, poorly fitted or top-dose-only effect, or another doubt; inactive = no such curve, though single readings can be large or run the other way;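 also: potency is read from the fitted curve at half-maximal effect; plate controls were no enzyme wells and a reference inhibitor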
# Target sequence (P00352 whole entry, looked up): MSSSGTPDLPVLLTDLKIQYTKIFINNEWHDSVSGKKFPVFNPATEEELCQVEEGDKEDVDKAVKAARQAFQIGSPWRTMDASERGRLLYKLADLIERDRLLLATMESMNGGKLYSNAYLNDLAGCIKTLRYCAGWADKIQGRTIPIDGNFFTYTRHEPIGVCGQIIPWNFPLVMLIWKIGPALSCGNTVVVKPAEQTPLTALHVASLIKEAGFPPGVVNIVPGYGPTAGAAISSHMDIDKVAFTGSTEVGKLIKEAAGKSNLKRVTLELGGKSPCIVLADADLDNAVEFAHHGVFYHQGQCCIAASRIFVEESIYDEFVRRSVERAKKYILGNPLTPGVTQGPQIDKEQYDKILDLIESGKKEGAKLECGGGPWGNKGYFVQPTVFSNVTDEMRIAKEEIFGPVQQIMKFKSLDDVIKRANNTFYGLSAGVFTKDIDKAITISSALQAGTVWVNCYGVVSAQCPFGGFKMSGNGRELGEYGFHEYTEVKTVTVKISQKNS
# HPGD inh – inhibitors of human 15-hydroxyprostaglandin dehydrogenase (HPGD). Potency, µM, without a hit: at the highest dose activity change, negative = inhibition, actives largely listed as inhibitors. P15428. AID 894. 150,000 tested, 4.3% active. purified HPGD, NADH fluorescence kinetic, PGE2 substrate; active = well fitted inhibition curve with a large enough effect, not every such curve was filed as active; inconclusive = small, poorly fitted or top-dose-only effect, or another doubt; inactive = no such curve, though single readings can be large or run the other way; also: potency is read from the fitted curve at half-maximal effect
#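 20 nM HPGD preincubated 15 min at room temperature with compound in 50 mM Tris-HCl pH 8, 0.01% Tween 20. Started with 1 mM NAD+ and 30 uM prostaglandin E2; NADH fluorescence (360/450 nm) read 5 times over 30-s intervals, last minus first.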
# IMPase Li inh – cell-permeable IMPase inhibitors with lithium potentiation; CHO-M1 cells, IP1 TR-FRET (IP-One), carbachol + lithium; Potency, µM (doses to about 59.4 µM), without a hit: at the highest dose activity, negative = IMPase inhibition, usual class: inhibitors; AID 1457; 210,000 tested, 0.35% active;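 also: IP1 builds up when IMPase is blocked and the TR-FRET signal falls; potency is read from the fitted curve at half-maximal effect; plate controls were basal vehicle for no effect and high inhibitor control for full effect; nearly all actives have a fitted effect of over 50% in size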
#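 Test compounds were applied to CHO-M1 cells previously cultured for 16–30 h at 2000 per well. A small lithium amount accompanied them; after 30 min at 37C, IP1 was quantified by TR-FRET.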
# NPSR antagonist – blocks cAMP signaling of the human neuropeptide S receptor; CHO-NPSR cells, cAMP TR-FRET, antagonist mode; AID 1461; Potency, µM (doses to about 38.3 µM), without a hit: at the top dose activity change, negative = inhibition, usual class: inhibitors; Q6W5P4; 220,000 tested, 1% active; also: potency is read from the fitted curve at half-maximal effect; nearly all actives have a fitted effect of over 50% in size
# PNC assembly inh – blocks assembly of the perinucleolar compartment; PC3M PTB-GFP, PNC prevalence imaging, 16 h; active compounds read low; activity change (PNC), negative = inhibition, % at 10 µM; 140,000 tested, 3.1% active;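 active = readout at or below -70, meaning at least 70% loss of cells showing the perinucleolar compartment, a nuclear body marking cancer cells; inconclusive = readout between -30 and a set limit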;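 also: plate controls were DMSO wells for no effect and camptothecin positive control wells for full effect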
#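 Compounds are pinned in duplicate onto adhered PC3M cells stably expressing GFP-tagged PTB and incubated 16 h at 37 C. Cells are then fixed, nuclei stained with Hoechst, and PNC-positive cells counted.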
# The depositor's hits bear a star; u = inconclusive; x = no result given; [ ] = another dose, or the depositor's remark. Unless noted, calls follow the shape of the dose curve; as a rule, active = well fitted curve in the direction sought with a large enough effect; inconclusive = small, poorly fitted or top-dose-only effect, or another doubt; inactive = no such curve, though single readings can be large; an effect the other way counts as inactive or inconclusive. Unless noted, % is scaled to controls: 0 for no effect and ±100 for the full control effect.
SMILES,IMPase cell inh,ALDH1A1 inh,HPGD inh,IMPase Li inh,NPSR antagonist,PNC assembly inh
CC(C)(C)c1ccc(C(=O)c2c[nH]c(C(=O)NCC3CCCO3)c2)cc1 (stereo not given),2,-1%,13µM*,1%,-16%[46.1 µM],26
Nc1cc(=O)[nH]c(SCc2csc(-c3ccccc3)n2)n1,x,8%,-6%,3%,13%,3
CCOc1cc2c(cc1C=O)OC(C)C2 (stereo not given),x,25µM*,x,-15%,1%,x
c1ccc(-c2csc3nnc(SCc4ccc5c(c4)OCO5)n23)cc1,u,u,22µM*,48%[38.3 µM],-20%[46.1 µM],21
Cn1c(=S)ccc2ccccc21,x,25µM*,x,-12%,-7%,x
Cc1ccc(N2CS(=O)(=O)/C(=C/N(C)C)C2=O)cc1,4,-2%,-11%,-6%[38.3 µM],-24%[46.1 µM],-2
CCCCCOC(=O)CCN1C(=O)/C(=C2\SC(=S)N(CCC(=O)OCCCCC)C2=O)SC1=S,x,x,x,x,-28%,x
COc1ccc(-c2cccc(C3CC=CC4C3C(=O)N(Cc3ccccc3)C4c3ccc(OC)c(Cl)c3)c2)cc1 (stereo not given),x,x,x,x,10µM*,x
N=C1Sc2ccccc2C2=NCCCN12,13,10µM*,2.2µM*,18%,-9%[46.1 µM],x
O=C1CC(C(=O)Nc2ccccc2)C2(CCCCC2)O1 (stereo not given),1,8%,-14%,28%[38.3 µM],0%[46.1 µM],3
CC(C)N1C(=O)/C(=C/c2nc3ccccc3c(=O)n2-c2ccccc2)c2ccccc21,6,u,-10%,11%,10µM*,51
Cc1c(Cl)cccc1NC(=S)NC(=O)CCN1C(=O)c2ccccc2C1=O,x,u,-18%,-4%,14%,-25
CCCCOC(=O)/C(=C/c1cn(C)c2ccccc12)NC(=O)c1ccc(OC)cc1,x,7%,-1%,-2%,-16%,-93*
O=C(O)c1ccc2c(=O)n(-c3ccccc3)c(=S)[nH]c2c1,x,x,x,x,24%,x
COc1ccc(C=C2C(=O)c3ccccc3C2=O)cc1O,x,0.89µM*,x,64%,-49%,x
CCc1ccccc1NC(=O)c1nnn(CC(=O)Nc2cccc(C)c2)c1N,-12,-17%,-9%,-4%[38.3 µM],5%[46.1 µM],20
COc1ccc(NC(=O)Cc2c(C(=O)O)n(C)c3ccccc23)cc1OC,x,2%,x,-8%,41%,x
COC(=O)Cn1c(=NC(=O)c2ccc(Cl)s2)sc2cc(C)ccc21,x,u,u,-27%,u,-119*
COCCNc1ncnc2c1[nH]c1ccccc12,x,u,x,x,-15%,x
COCCN1C(=O)/C(=C/c2ccc(Oc3ccc([N+](=O)[O-])cn3)c(OC)c2)SC1=Nc1ccccc1,-8,0.4µM*,-15%,10%,-14%[46.1 µM],u
Cc1cc(SC#N)cc(C)c1NC(=O)CCl,-10,u,u,-11%,-15%,-115*
Clc1c(-c2nnc3n2CCC3)sc2ccccc12,-15,u,28µM*,-6%[38.3 µM],-11%[46.1 µM],34
O=C(CCn1cccc1)NCc1ccc2c(c1)OCO2,0,-2%,20µM*,-2%[38.3 µM],-8%[46.1 µM],5
COc1cccc(/C=N/NC(=O)c2ccc(CN3c4cccc5cccc(c45)S3(=O)=O)cc2)c1,x,u,u,-2%,-6%,-29
CCN1C(=O)S/C(=C/c2ccsc2)C1=O,-6,u,-28%,16%[38.3 µM],9%[46.1 µM],-1
SMILES,IMPase cell inh,ALDH1A1 inh,HPGD inh,IMPase Li inh,NPSR antagonist,PNC assembly inh
CCOC(=O)N1CCN(C(=O)CS(=O)Cc2nc(-c3cccc(C)c3)oc2C)CC1 (stereo not given),-8,u,-4%,5%[38.3 µM],-7%[46.1 µM],-28
NC(=S)Nc1nc2ccccc2s1,x,u,x,-9%,-29%,x
CCOc1ccc2c(c1)nc(SCC(=O)c1ccc(Br)s1)n2C,u,18µM*,u,u,-16%[46.1 µM],57
Cc1noc(C)c1C(=O)N1CCCc2ccccc21,10,25µM*,-26%,14%[38.3 µM],0%[46.1 µM],26
COc1cccc(NC(=O)N2CCN(C(=O)C(Cc3ccc(OC)c(OC)c3)NC(C)=O)CC2)c1 (stereo not given),-7[0.369 µM],u,-10%,-1%,16%[46.1 µM],-2
O=C(CNC(=S)NC(=O)c1ccco1)c1ccccc1,2,20µM*,-14%,-6%[38.3 µM],-4%[46.1 µM],-5
CC(=O)NC(Cc1ccc(C(C)C)cc1)C(=O)NC1CCN(c2nc(C)cc(C)n2)CC1 (stereo not given),4,u,-14%,-16%[38.3 µM],-2%[7.67 µM],-8
CC1=Nc2cc(C(=O)NCCCOC(C)C)ccc2Sc2ccc(C)cc21,x,-7%,x,-2%,44%,x
O=C(Nc1cnc2ccccc2c1)N1CCOCC1,2,-3%,-5%,4%[38.3 µM],-14%[46.1 µM],25
Cc1ccc(SCC(=O)c2c(C)nc3cc(C)ccn23)cc1,x,-10%,x,10%,-6%,x
Cc1ccc(S(=O)(=O)Nc2ccc(-c3cn4ccc(C)cc4n3)cc2)cc1,-5,-3%,x,x,-27%[46.1 µM],u
CCOC(=O)c1sc(=S)sc1SCc1cccc(C(F)(F)F)c1,10,u,28µM*,34%[38.3 µM],33%[46.1 µM],u
COCCn1c(=O)c(-c2ccccc2)nc2cnc(OCc3ccccc3)nc21,x,u,u,8%,x,x
O=C(CN1CCN(c2ccc(F)cc2)CC1)Nc1cc(C(F)(F)F)ccc1Cl,-1,u,-6%,-9%,-17%[46.1 µM],0
O=C1C=CC(O)(c2cc(=O)c3c(O)cc(O)cc3o2)C=C1,x,-2%,-8%,7%,-36%,-119*
C/C(CC(=O)NC1CCCC1)=N\NC(=O)Cc1cccs1,1,4%,-1%,8%[38.3 µM],-7%[46.1 µM],-22
COc1ccccc1OCCCCOc1ccccc1C(C)=O,x,7%,-8%,9%,8%,-10
COc1cc(OC)nc(NC(=O)NS(=O)(=O)c2ccccc2Cl)n1,x,x,x,x,-18%,x
Oc1cc(Cc2ccccc2)cnc1CN1CCCCC1,11,25µM*,25µM*,21%[38.3 µM],9%[46.1 µM],43

# Screening data deposited in PubChem by National Center for Advancing Translational Sciences (NCATS).
